tim10-1 inh = growth inhibitors of tim10-1 mutant yeast, primary screen, luminescence, uHTS. S. cerevisiae tim10-1 ts strain growth, BacTiter-Glo, 24 h. inhibition, % at 20 µM. 330,000 tested, 2.2% active. AID 463190, 2010;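 active = inhibition of at least 40%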;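 also: mutant grown at 25 °C; 0% = DMSO wells with yeast and 100% = wells holding no yeast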
tim23-1 inh = growth inhibitors of tim23-1 mutant yeast, primary screen, luminescence, uHTS. S. cerevisiae tim23-1 growth, BacTiter-Glo luminescence, 24 h. inhibition, % at 20 µM. 330,000 tested, 1.3% active. AID 463212, 2010;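 active = growth inhibition of the mutant yeast at or above 50%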;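 also: temperature-sensitive mutant grown at 25 °C; plate controls were DMSO-treated mutant yeast for no effect and medium wells lacking yeast for full effect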
TIM10 inh = growth inhibitors of isogenic TIM10 control yeast, primary screen, counter-screen for tim10-1 yeast inhibitor project, luminescence, uHTS. S. cerevisiae TIM10 strain growth, BacTiter-Glo luminescence, 24 h. inhibition, % at 10 µM. 330,000 tested, 1.4% active. AID 463195, 2010;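 active = inhibition of 40% or more at the single tested concentration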;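 also: wild-type TIM10 isogenic control strain grown at permissive 25 °C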
NALP3 yeast inh = NALP3 inflammasome inhibitors in reconstituted yeast, primary screen, luminescence, uHTS. Yeast reconstituted NLRP3/ASC/caspase-1, beta-gal luminescence, 24 h. inhibition, % at 10 µM. 330,000 tested, 0.39% active;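 active = inhibition of 50% or more; inactive = inhibition below 50%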;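 also: plate controls were induced DMSO wells for no effect and uninduced yeast grown without galactose for full effect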
NALP1 yeast inh = NALP1 inflammasome inhibitors in reconstituted yeast, colorimetric, S. cerevisiae, triplicate retest; S. cerevisiae NALP1/ASC/caspase-1 growth, X-gal OD620, 72 h; inhibition, % at 10 µM; 280,000 tested, 0.61% active; AID 2071, 2009; in the data active = inhibition mostly above about 24%, no sharp cut-off; inactive = mostly below about 32%
SKKanGAS inh = S. pyogenes SKKanGAS growth inhibitors in kanamycin, primary screen, streptokinase expression inhibitor project, SKKanGAS strain, BacTiter-Glo luminescence; 300,000 tested, 1.3% active; 6 h; inhibition, % at 7.5 µM; AID 1662, 2009;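 active = mean replicate score, as percent of positive control median, at least 50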;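 also: strain carries kanamycin resistance gene driven by streptokinase promoter and grows in 40 µg/ml kanamycin; loss of luminescence reflects streptokinase promoter inhibition or plain growth inhibition; 0% = median of DMSO wells and 100% = positive control at its reference dose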
The depositor's hits bear a star; · = no result shown. The list is not random: actives were taken first. Their share in the collection is about 4.9%.

SMILES	tim10-1 inh	tim23-1 inh	TIM10 inh	NALP3 yeast inh	NALP1 yeast inh	SKKanGAS inh
O=C(/C=C/c1ccccc1Cl)NCc1ccccc1	15	11	1	25	-8	0
Cc1cc(NCCCN2CCOCC2)n2nc(C)c(-c3ccccc3)c2n1	19	19	9	26	21	2
COc1ccc(Cl)cc1NC(=O)CN(C)C(=O)C1COc2ccccc2O1 (stereo unspecified)	1	29	5	7	·	·
COc1ccc2nc(NNC(=O)c3cc(=O)c4ccccc4o3)sc2c1	21	23	-30	28	9	50*
C[C@H]1c2cccc(O)c2C(O)=C2C(=O)[C@]3(O)C(O)=C(C(N)=O)C(=O)[C@@H](N(C)C)[C@@H]3[C@@H](O)[C@@H]21	15	-12	-7	19	-15	97*
Cc1cc(C)cc(NS(=O)(=O)c2ccc(-c3cnc(C4CC4)o3)cc2)c1	32	28	-35	16	-2	30
COc1cccc(CNC(=O)c2ccc(Cl)c(S(=O)(=O)N3CCOCC3)c2)c1	-5	6	8	7	·	·
CN(C)C(=O)CSc1cnc2ccccc2n1	6	-4	-10	21	28*	2
Cc1ccc(CCNC(=O)C2CCN(S(=O)(=O)c3ccc4c(c3)NC(=O)CO4)CC2)cc1	8	-2	-2	9	-9	2
CCOC(=O)C(=NC(C)C)NNc1cc(Cl)ccc1Cl	28	27	2	9	26	2
COc1ccc(C(=O)NCC(=O)OCCCOC(=O)CNC(=O)c2ccc(OC)c(OC)c2)cc1OC	12	-5	6	19	6	50*
COc1ccc(C(CNC(=O)c2cccc(S(=O)(=O)N(C)c3ccccc3)c2)N2CCCC2)cc1 (stereo unspecified)	16	27	2	11	·	·
Nc1nc(NCCOCCO)nc(N2CCCCCC2)c1[N+](=O)[O-]	6	5	-22	2	-7	77*
O=C(OCc1nnc(-c2ccccc2)o1)C1CC(=O)N(CCc2ccccc2)C1 (stereo unspecified)	17	24	8	20	·	·
CC(C)=CCc1c(O)ccc(C2COc3c(CC=C(C)C)c(O)cc(O)c3C2=O)c1O (stereo unspecified)	18	35	6	7	·	51*
CCCCn1c(NC(=O)c2ccco2)c(S(=O)(=O)c2ccc(C)cc2)c2nc3ccccc3nc21	·	·	·	·	16	21
Cc1c(CCC(=O)O)c(=O)oc2cc3occ(-c4ccc(Br)cc4)c3cc12	13	37	25	13	8	77*
O=C(O)c1ccc(NC2=C/C(=N/S(=O)(=O)c3ccccc3)c3ccccc3C2=O)cc1	38	40	14	-1	-12	·
CC(C)(O)c1ccccc1CC[C@@H](SCC1(CC(=O)O)CC1)c1cccc(/C=C/c2ccc3ccc(Cl)cc3n2)c1	15	13	12	8	·	105*
O=C1c2ccc3c4c(ccc(c24)C(=O)N1c1cccc(O)c1)C(=O)N(c1cccc(O)c1)C3=O	7	3	-8	28	·	65*
Cc1ccc(-c2csc3ncn(CC#N)c(=O)c23)cc1C	29	37	-2	15	11	52*
Cc1cccc(CSc2nc(N)c(C#N)c(-c3cccs3)c2C#N)c1	16	-14	-12	10	7	59*
O=C(c1ccc(F)cc1)c1cc2ccc(O)cc2oc1=O	30	28	25	10	-12	65*
COc1cc(/C=C/c2ccc3cccc(O)c3n2)cc(Cl)c1OC	39	18	10	6	6	107*
Cc1ccc(-c2cc(C(=O)N3CCN(c4ccccc4O)CC3)c3ccccc3n2)cc1	-4	2	12	11	·	54*
SMILES	tim10-1 inh	tim23-1 inh	TIM10 inh	NALP3 yeast inh	NALP1 yeast inh	SKKanGAS inh
COc1ccccc1NC(=O)C1CCCCN1S(=O)(=O)c1ccc(F)cc1 (stereo unspecified)	35	29	25	17	12	5
CC(C)Cc1ccc(C(C)NC(=O)Cc2ccc(S(=O)(=O)N3CCOCC3)s2)cc1 (stereo unspecified)	4	11	8	4	·	2
CCOc1ccc(/C=N/NC(=O)Cc2csc(Nc3cccc(C(F)(F)F)c3)n2)cc1	20	24	12	16	34	80*
O=C(COC(=O)CC1Sc2ccccc2NC1=O)NCc1ccccc1 (stereo unspecified)	23	19	5	11	·	0
CCOc1cc(C2Nc3ccccc3NC3=C2C(=O)CC(C)(C)C3)ccc1O (stereo unspecified)	12	6	-1	5	-4	-3
CCN(CC)C(=O)C1CCN(S(=O)(=O)c2cccc3nonc23)CC1	19	9	-5	-9	43*	4
COc1cc(/C=N/NC(=O)c2cccc(C)c2)ccc1OCC(=O)Nc1ccccc1	-26	0	4	20	·	15
CC[C@]12c3[nH]c4cc(CCC(=O)N(C)C)ccc4c3CCN1C(=O)[C@@H](CC(=O)NC/C=C(\C)CCC=C(C)C)C[C@@H]2C(=O)N1CCN(C(=O)c2ccco2)CC1	13	31	-1	·	·	·
CN[C@@H]1CC[C@H](c2ccc(Cl)c(Cl)c2)c2ccccc21	38	28	8	37	13	2
Cc1c(C)n(Cc2ccc(Cl)cc2)c2ccc(C(=O)NCCN3CCOCC3)cc12	15	22	2	29	12	-2
Cn1c(-c2cc(Br)ccc2O)n[nH]c1=S	-9	0	1	30	-4	67*
CC(=O)/C(=N\Nc1ccccc1)Sc1cccc2cccnc12	15	27	13	2	19	0
CCOC(=O)C1CCN(S(=O)(=O)c2ccc(CNC(=O)c3ccccc3)s2)CC1	14	16	-23	1	-2	0
CC(C)NC(=O)CCn1c(=S)oc2ccccc21	9	14	-11	1	-11	3
Cc1ccc(NC(=S)NC2CCSc3ccccc32)cc1C (stereo unspecified)	27	45	27	20	14	61*
Cc1cccc2nc(-c3ccco3)c(Nc3ccccc3)n12	10	20	21	-16	-2	-3
CC(=O)Nc1ccc(NC(=O)C(C)OC(=O)CN2C(=O)C3CCCCC3C2=O)cc1 (stereo unspecified)	-13	-10	4	10	·	·
C=CCn1c(N2C(=O)CC(Cc3ccccc3)C2=O)nc2ccccc21 (stereo unspecified)	24	11	4	4	17	64*
CCN(c1ccccc1)S(=O)(=O)c1cccc(C(=O)NCC(c2cccs2)N2CCOCC2)c1 (stereo unspecified)	14	11	18	7	·	-2
Cc1cccc2nc(COc3ccc4ccccc4c3Br)cn12	29	36	17	11	·	64*
C=CCNC(=O)N1CCc2[nH]c3ccc(F)cc3c2C1	10	-3	4	13	9	-8

Screening results from PubChem BioAssay.
